# Activity calls are given as the source filed them. Rule for the calls: active = hit-call score of the fitted dose curve at least 0.9, where 1 is the maximum; inactive = score below 0.9.
# Key:
# [1] = ATG_E_Box_CIS: Attagene CIS-FACTORIAL HepG2 Assay for human Enhancer Box (E-box) (AID 2282936); details: HepG2 E-box cis-reporter transcription, actives raise or lower the signal
# In short: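 Transiently transfected HepG2, endogenous TF-driven reporters, 24 h dosing. Readout: RT-PCR plus capillary electrophoresis of fluorescent reporter fragments. Gain or loss of signal fitted bidirectionally against DMSO baseline.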
# [2] = ATG_M_61_CIS: Attagene CIS-FACTORIAL HepG2 Assay for M61 Transcription Factor (Internal Marker) (AID 2282937); details: HepG2 Attagene CIS-FACTORIAL M61 internal marker reporter; actives raise or lower the signal
# In short: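 Multiplexed reporter mRNA assay, HepG2 human hepatoma cells, 24 h treatment. Signal: FAM-labelled, HpaI-digested RT-PCR fragments by CE. Fit: bidirectional, baseline DMSO.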
# [3] = ATG_EGR_CIS: Attagene CIS-FACTORIAL HepG2 Assay for human Early Growth Response 1 (EGR1) (AID 2282938); details: HepG2 Attagene CIS-FACTORIAL EGR reporter mRNA; actives raise or lower the signal
# In short: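 Multiplexed cis-reporter system in human hepatoma HepG2 cells, transiently transfected. Cells are dosed for 24 h; reporter transcripts are amplified, fluorescently tagged and sized by capillary electrophoresis, with DMSO as negative control.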
# [4] = ATG_M_19_CIS: Attagene CIS-FACTORIAL HepG2 Assay for M19 Transcription Factor (Internal Marker) (AID 2282939); details: HepG2 Attagene CIS-FACTORIAL M19 internal marker reporter; actives raise or lower the signal
# In short: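 Following a 24 h exposure, RNA from transfected HepG2 cells was reverse-transcribed, PCR-amplified with reporter-specific primers, end-labelled with 6-FAM and HpaI-digested before capillary separation. Values represent gain or loss versus DMSO.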
# [5] = ATG_Ets_CIS: Attagene CIS-FACTORIAL HepG2 Assay for human Erythroblast Transformation Specific (ETS) (AID 2282941); details: HepG2 ETS cis-reporter transcription, actives raise or lower the signal
# In short: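 Endogenous transcription factor activity read as reporter mRNA via RT-PCR and capillary electrophoresis, with gain or loss fitted bidirectionally against DMSO. Human HepG2 liver cells, transiently transfected CIS reporter constructs, 24 h exposure.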
# [6] = molecular target: Hepatocyte nuclear factor 3-beta (Homo sapiens) (UniProt Q9Y261); experiment: ATG_FoxA2_CIS: Attagene CIS-FACTORIAL HepG2 Assay for human Forkhead box A2 (FOXA2) (AID 2282942); details: HepG2 cis-reporter transcription factor activity, 24 h; actives raise or lower the signal
# Hepatocyte nuclear factor 3-beta (Homo sapiens), sequence (Q9Y261 whole entry, looked up): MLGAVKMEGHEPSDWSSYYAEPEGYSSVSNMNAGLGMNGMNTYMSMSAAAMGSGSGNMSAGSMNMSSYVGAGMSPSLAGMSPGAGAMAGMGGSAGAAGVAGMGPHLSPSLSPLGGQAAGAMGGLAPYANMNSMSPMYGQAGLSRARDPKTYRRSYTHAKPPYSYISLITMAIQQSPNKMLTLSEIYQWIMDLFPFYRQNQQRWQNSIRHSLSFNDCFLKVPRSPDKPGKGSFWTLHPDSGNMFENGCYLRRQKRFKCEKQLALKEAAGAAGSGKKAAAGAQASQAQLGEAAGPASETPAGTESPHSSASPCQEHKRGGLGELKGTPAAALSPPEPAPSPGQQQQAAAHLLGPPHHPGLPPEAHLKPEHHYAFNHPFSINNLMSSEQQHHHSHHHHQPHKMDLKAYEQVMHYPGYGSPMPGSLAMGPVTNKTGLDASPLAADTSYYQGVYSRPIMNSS
# In short: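 Multiplexed cis-element reporter assay in transiently transfected HepG2. Twenty-four hours post-dosing, RNA was reverse-transcribed, amplified, FAM-labelled, HpaI-digested and separated by CE. Activity gain or loss relative to DMSO.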
# [7] = ATG_GATA_CIS: Attagene CIS-FACTORIAL HepG2 Assay for human GATA Binding Protein (AID 2282944); details: HepG2 GATA cis-element reporter, Attagene multiplex mRNA; actives raise or lower the signal
# In short: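 DMSO serves as negative control and baseline for bidirectional fitting of reporter mRNA changes. HepG2 cells bearing transiently transfected cis-promoter reporters were exposed 24 h; transcripts detected via RT-PCR and capillary electrophoresis.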
# [8] = molecular target: Bile acid receptor (Homo sapiens) (UniProt Q96RI1); experiment: ATG_IR1_CIS: Attagene CIS-FACTORIAL HepG2 Assay for human Nuclear Receptor Subfamily 1 Group H Member 4 (NR1H4), IR1 submotif (AID 2282946); details: IR1 reporter transcription, actives raise or lower the signal
# Bile acid receptor (Homo sapiens), sequence (Q96RI1 whole entry, looked up): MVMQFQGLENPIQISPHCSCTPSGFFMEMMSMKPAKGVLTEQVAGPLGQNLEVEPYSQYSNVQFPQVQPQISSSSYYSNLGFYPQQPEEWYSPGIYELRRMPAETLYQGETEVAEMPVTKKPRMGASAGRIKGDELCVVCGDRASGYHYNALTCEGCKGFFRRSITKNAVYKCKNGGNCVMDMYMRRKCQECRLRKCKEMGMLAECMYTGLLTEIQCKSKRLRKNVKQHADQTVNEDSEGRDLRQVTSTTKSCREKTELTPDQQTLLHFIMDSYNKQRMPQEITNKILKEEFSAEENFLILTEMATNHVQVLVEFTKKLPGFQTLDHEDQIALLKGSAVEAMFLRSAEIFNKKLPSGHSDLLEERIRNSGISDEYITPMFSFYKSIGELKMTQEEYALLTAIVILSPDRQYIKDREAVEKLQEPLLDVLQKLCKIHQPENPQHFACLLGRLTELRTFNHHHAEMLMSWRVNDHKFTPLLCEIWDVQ
# In short: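 Fluorescence of capillary-separated, HpaI-digested RT-PCR reporter products gave IR1-element mRNA induction in HepG2 cells 24 h after dosing. Endogenous transcription factors drove the cis-regulated reporters; activity was fitted bidirectionally against DMSO.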
# [9] = ATG_ISRE_CIS: Attagene CIS-FACTORIAL HepG2 Assay for human Interferon Regulatory Factor 1 (IRF1) binding to an Interferon-Stimulated Response Element (ISRE) (AID 2282948); details: HepG2 ISRE cis-reporter (Attagene), mRNA transcription readout; actives raise or lower the signal
# In short: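 Endogenous transcription factor activity read as reporter transcript abundance via RT-PCR and capillary electrophoresis. HepG2 cells transiently transfected, 24 h chemical exposure. Gain or loss fitted against DMSO baseline.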
# [10] = ATG_M_32_CIS: Attagene CIS-FACTORIAL HepG2 Assay for M32 Transcription Factor (Internal Marker) (AID 2282949); details: HepG2 Attagene cis-factorial M32 reporter, mRNA; actives raise or lower the signal;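 note: background control marker of the multiplexed CIS panel rather than a real target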
# In short: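 Using DMSO as baseline, bidirectional curve fits were applied to reporter mRNA signals. These came from transiently transfected HepG2 cells exposed for 24 h, with RNA analysed by RT-PCR, FAM primer extension, HpaI digestion and CE.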
# [11] = ATG_M_06_CIS: Attagene CIS-FACTORIAL HepG2 Assay for M06 Transcription Factor (Internal Marker) (AID 2282950); details: HepG2 Attagene CIS-FACTORIAL M06 internal marker reporter; actives raise or lower the signal
# In short: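 Fluorescence-labelled RT-PCR products from cis-promoter reporter units, cut with HpaI and resolved by capillary electrophoresis, give the signal. Cells are human HepG2, dosed for 24 h. Serves as background control, fitted relative to DMSO.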
# [12] = molecular target: Hypoxia-inducible factor 1-alpha (Homo sapiens) (UniProt Q16665); experiment: ATG_HIF1a_CIS: Attagene CIS-FACTORIAL HepG2 Assay for human Hypoxia Inducible Factor 1 (HIF1A) (AID 2282951); details: HepG2 Attagene cis-factorial HIF1a reporter transcription; actives raise or lower the signal
# Hypoxia-inducible factor 1-alpha (Homo sapiens), sequence (Q16665 whole entry, looked up): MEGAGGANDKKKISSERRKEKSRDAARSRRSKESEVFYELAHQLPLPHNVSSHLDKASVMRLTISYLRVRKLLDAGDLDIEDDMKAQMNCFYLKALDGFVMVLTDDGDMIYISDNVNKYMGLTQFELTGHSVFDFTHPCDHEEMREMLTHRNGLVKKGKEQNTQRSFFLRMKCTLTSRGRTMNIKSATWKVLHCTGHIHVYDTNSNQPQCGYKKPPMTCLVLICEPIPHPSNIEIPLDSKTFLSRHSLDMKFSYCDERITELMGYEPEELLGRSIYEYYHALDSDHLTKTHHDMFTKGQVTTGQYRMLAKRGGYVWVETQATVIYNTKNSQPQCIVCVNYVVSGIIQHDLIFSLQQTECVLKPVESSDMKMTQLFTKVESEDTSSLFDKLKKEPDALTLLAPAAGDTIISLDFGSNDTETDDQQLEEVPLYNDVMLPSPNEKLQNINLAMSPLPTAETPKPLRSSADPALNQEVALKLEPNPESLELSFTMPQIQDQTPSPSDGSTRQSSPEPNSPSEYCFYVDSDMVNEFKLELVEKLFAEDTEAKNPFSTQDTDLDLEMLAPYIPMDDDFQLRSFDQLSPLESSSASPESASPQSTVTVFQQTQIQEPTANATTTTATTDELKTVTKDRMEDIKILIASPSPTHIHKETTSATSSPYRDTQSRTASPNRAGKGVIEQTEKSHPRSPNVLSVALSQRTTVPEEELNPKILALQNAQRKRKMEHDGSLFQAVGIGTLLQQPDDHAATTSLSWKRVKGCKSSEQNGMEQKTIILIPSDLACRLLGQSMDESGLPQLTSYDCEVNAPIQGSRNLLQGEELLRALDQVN
# In short: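 Cis-element reporter constructs were transiently transfected into HepG2 cells, which were treated for 24 h; reporter RNA was reverse-transcribed, amplified, labelled and resolved by capillary electrophoresis.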
# [13] = molecular target: Hepatocyte nuclear factor 6 (Homo sapiens) (UniProt Q9UBC0); experiment: ATG_HNF6_CIS: Attagene CIS-FACTORIAL HepG2 Assay for human Hepatocyte Nuclear Factor 6 (HNF6) (AID 2282952); details: HepG2 Attagene cis-factorial HNF6 reporter transcription; actives raise or lower the signal
# Hepatocyte nuclear factor 6 (Homo sapiens), sequence (Q9UBC0 whole entry, looked up, the tested form may be a part): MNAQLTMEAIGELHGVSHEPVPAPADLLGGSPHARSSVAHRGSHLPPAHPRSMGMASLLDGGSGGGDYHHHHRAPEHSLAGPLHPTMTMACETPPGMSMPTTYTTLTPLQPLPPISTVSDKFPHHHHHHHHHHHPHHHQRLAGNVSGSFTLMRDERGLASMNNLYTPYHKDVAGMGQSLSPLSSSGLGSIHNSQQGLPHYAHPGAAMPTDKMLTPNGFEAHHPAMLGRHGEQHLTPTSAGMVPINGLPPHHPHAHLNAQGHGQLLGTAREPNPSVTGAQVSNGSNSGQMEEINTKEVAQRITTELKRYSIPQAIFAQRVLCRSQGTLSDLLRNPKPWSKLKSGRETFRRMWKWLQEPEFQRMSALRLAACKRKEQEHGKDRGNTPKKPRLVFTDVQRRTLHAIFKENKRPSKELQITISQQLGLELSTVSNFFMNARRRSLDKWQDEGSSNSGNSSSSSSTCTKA
# In short: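 Readout: fluorescent reporter-transcript fragments resolved by capillary electrophoresis after RT-PCR, reflecting endogenous factor activity in transfected HepG2. Exposure 24 h. Gain or loss of signal fitted bidirectionally against DMSO.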
# [14] = molecular target: Heat shock factor protein 1 (Homo sapiens) (UniProt Q00613); experiment: ATG_HSE_CIS: Attagene CIS-FACTORIAL HepG2 Assay for human Heat Shock Transcription Factor 1 (HSE) (AID 2282953); details: HepG2 HSE cis-reporter, Attagene RNA transcription; actives raise or lower the signal
# Heat shock factor protein 1 (Homo sapiens), sequence (Q00613 whole entry, looked up): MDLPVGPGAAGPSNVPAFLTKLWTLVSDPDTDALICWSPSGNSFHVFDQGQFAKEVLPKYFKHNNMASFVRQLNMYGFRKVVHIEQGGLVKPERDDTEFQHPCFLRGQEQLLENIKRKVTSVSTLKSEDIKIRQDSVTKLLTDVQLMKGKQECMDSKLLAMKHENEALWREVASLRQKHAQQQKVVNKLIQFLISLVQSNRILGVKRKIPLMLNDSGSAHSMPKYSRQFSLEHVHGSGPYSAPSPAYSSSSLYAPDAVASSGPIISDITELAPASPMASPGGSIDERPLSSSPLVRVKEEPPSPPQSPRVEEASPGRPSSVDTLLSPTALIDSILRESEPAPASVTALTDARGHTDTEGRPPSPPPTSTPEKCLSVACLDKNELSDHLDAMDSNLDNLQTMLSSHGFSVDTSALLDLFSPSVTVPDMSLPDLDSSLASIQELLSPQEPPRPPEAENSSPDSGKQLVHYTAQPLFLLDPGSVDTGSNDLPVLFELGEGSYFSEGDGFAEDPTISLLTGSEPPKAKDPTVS
# In short: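 After a 24 h incubation with test chemical, transfected HepG2 cells were harvested for RNA; reporter transcripts were measured by RT-PCR and capillary electrophoresis. Values reflect gain or loss of signal relative to DMSO.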
# [15] = ATG_MRE_CIS: Attagene CIS-FACTORIAL HepG2 Assay for human Metal Responsive Element (MRE) (AID 2282954); details: HepG2 MRE cis-reporter transcription, Attagene multiplex; actives raise or lower the signal
# In short: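 RT-PCR/capillary electrophoresis readout of reporter mRNA, 24 h post-dosing, in HepG2 cells transfected with multiplexed cis-regulated reporter constructs. Gain or loss of signal fitted bidirectionally against DMSO baseline.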
# [16] = ATG_FoxO_CIS: Attagene CIS-FACTORIAL HepG2 Assay for human Forkhead box O (FoxO) (AID 2282943); details: HepG2 Attagene cis-reporter, FoxO element, mRNA; actives raise or lower the signal
# In short: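 HepG2 cells transiently transfected with cis-element-driven reporter units report endogenous FoxO activity. After 24 h chemical exposure, reporter mRNA quantified by RT-PCR, fluorescent labeling, HpaI digestion and capillary electrophoresis; bidirectional fit versus DMSO.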
# [17] = ATG_GLI_CIS: Attagene CIS-FACTORIAL HepG2 Assay for human Zinc Finger Protein GLI1 (AID 2282945); details: HepG2, Attagene cis-factorial reporter mRNA, GLI element; actives raise or lower the signal
# In short: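 Transiently transfected HepG2 cells report endogenous transcription factor activity via cis-element-driven reporter units. After 24 h compound exposure, reporter mRNA was measured by RT-PCR with capillary electrophoresis; bidirectional fitting against DMSO baseline.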
# [18] = ATG_PBREM_CIS: Attagene CIS-FACTORIAL HepG2 Assay for human Phenobarbital-responsive Enhancer Module (PBREM) (AID 2282955); details: HepG2 PBREM cis-reporter, Attagene multiplexed transcription; actives raise or lower the signal
# In short: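 Multiplexed cis-reporter readout in human hepatoma HepG2 cells; PBREM-regulated transcript quantified after 24 h exposure by fluorescent RT-PCR fragment analysis. Signal changes up or down fitted relative to DMSO.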
# [19] = ATG_GRE_CIS: Attagene CIS-FACTORIAL HepG2 Assay for human Glucocorticoid Response Elements (GRE) (AID 2282947); details: HepG2 GRE cis-reporter, Attagene multiplex mRNA; actives raise or lower the signal
# In short: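 Read-out: fluorescent reporter-transcript fragments separated by capillary electrophoresis after RT-PCR. Transiently transfected HepG2 cells carrying cis-element-driven reporter units were dosed for 24 h; gain or loss of signal fitted against DMSO control.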
compound,measurement,setting,value
CSc1c(Cl)c(Cl)c(Cl)c(Cl)c1Cl,AC50,[1],26 µM (active)
same,outcome,[2],inactive
same,outcome,[3],inactive
same,outcome,[4],inactive
same,outcome,[5],inactive
same,outcome,[6],inactive
same,outcome,[7],inactive
same,AC50,[8],5.76 µM (active)
same,AC50,[9],27.9 µM (active)
same,outcome,[10],inactive
same,outcome,[11],inactive
same,outcome,[12],inactive
same,outcome,[13],inactive
same,outcome,[14],inactive
same,AC50,[15],100 µM (active)
c1ccc(CCc2ccccc2)cc1,outcome,[1],inactive
same,outcome,[2],inactive
same,outcome,[3],inactive
same,outcome,[5],inactive
same,outcome,[6],inactive
same,outcome,[16],inactive
same,outcome,[7],inactive
same,outcome,[17],inactive
same,outcome,[8],inactive
same,outcome,[9],inactive
same,outcome,[10],inactive
same,outcome,[11],inactive
same,outcome,[12],inactive
same,outcome,[13],inactive
same,outcome,[14],inactive
same,outcome,[15],inactive
CCCCCCCCC=CCCCCCCCC1=NCCN1CCO,AC50,[1],26.7 µM (active)
same,outcome,[2],inactive
same,outcome,[3],inactive
same,outcome,[4],inactive
same,AC50,[5],126 µM (active)
same,AC50,[6],25.7 µM (active)
same,outcome,[7],inactive
same,AC50,[8],26.1 µM (active)
same,AC50,[9],189 µM (active)
same,outcome,[10],inactive
same,outcome,[11],inactive
same,outcome,[12],inactive
same,outcome,[13],inactive
same,outcome,[14],inactive
same,outcome,[15],inactive
same,outcome,[18],inactive
Nc1ccc2cc(S(=O)(=O)O)cc(O)c2c1N=Nc1ccccc1C(F)(F)F,outcome,[1],inactive
same,outcome,[2],inactive
same,outcome,[3],inactive
same,outcome,[5],inactive
same,outcome,[6],inactive
same,outcome,[16],inactive
same,outcome,[7],inactive
same,outcome,[17],inactive
same,outcome,[8],inactive
same,outcome,[19],inactive
same,outcome,[9],inactive
same,outcome,[10],inactive
same,outcome,[11],inactive
same,outcome,[12],inactive
same,outcome,[13],inactive
same,outcome,[14],inactive
same,outcome,[15],inactive
CCCSc1ccc2nc(NC(=O)OC)[nH]c2c1,outcome,[1],inactive
same,outcome,[2],inactive
same,outcome,[3],inactive
same,outcome,[4],inactive
same,outcome,[5],inactive
same,outcome,[6],inactive
same,outcome,[7],inactive
same,outcome,[17],inactive
same,outcome,[19],inactive
same,outcome,[9],inactive
same,outcome,[10],inactive
same,outcome,[11],inactive
same,outcome,[12],inactive
same,outcome,[13],inactive
same,outcome,[14],inactive
same,outcome,[15],inactive
same,outcome,[18],inactive
Oc1c(Cl)cc(Cl)c(Cl)c1Cc1c(O)c(Cl)cc(Cl)c1Cl,outcome,[1],inactive
same,outcome,[2],inactive
same,AC50,[3],11.1 µM (active)
same,AC50,[5],0.878 µM (active)
same,outcome,[6],inactive
same,outcome,[16],inactive
same,outcome,[7],inactive
same,outcome,[17],inactive
same,outcome,[8],inactive
same,AC50,[9],6 µM (active)
same,outcome,[10],inactive
same,outcome,[11],inactive
same,AC50,[12],8.52 µM (active)
same,outcome,[13],inactive
same,AC50,[14],17.1 µM (active)
same,AC50,[15],9.9 µM (active)
same,AC50,[18],1.12 µM (active)
Cc1ccc(OC(=O)c2ccccc2O)cc1,outcome,[1],inactive
same,outcome,[2],inactive
same,outcome,[3],inactive
same,outcome,[4],inactive
same,outcome,[5],inactive
same,outcome,[6],inactive
same,outcome,[7],inactive
same,outcome,[17],inactive
same,outcome,[19],inactive
same,outcome,[9],inactive
same,outcome,[10],inactive
same,outcome,[11],inactive
same,outcome,[12],inactive
same,outcome,[13],inactive
same,outcome,[14],inactive
same,outcome,[15],inactive

# — PubChem BioAssay (EPA / NIEHS)
